Luciferase inh = Photinus pyralis luciferase inhibition | actives 2.5% (n = 76,000) | P08659 | AID 1347043 | Potency, µM (series often up to 115 µM), actives largely listed as inhibitors | purified P. pyralis luciferase, luminescence, biochemical; further: on the % scale 0 is the no-effect control and ±100 the full control effect; nearly all actives have a fitted effect of over 65% in size
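Luminescence read by CCD imager after adding enzyme (10nM final) to wells holding compound, titrated in qHTS. Substrates 10uM each D-luciferin and ATP; buffer 50mM Tris acetate pH 7.5, 10mM Mg acetate, Tween-20, BSA.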
NPR1 antag = antagonists of human natriuretic peptide receptor Npr1 | HEK293 hNpr1 GloSensor cGMP, ANP-stimulated luminescence | Potency, µM (titrated, usually from 46.3 µM), without a hit: top-dose activity change, negative = inhibition, usual class: inhibitors | actives 1.6% (n = 76,000) | AID 1347048; calls by dose curve; further: on the % scale 0 is the no-effect control and ±100 the full control effect; nearly all actives have a fitted effect of over 60% in size
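HEK293 cells stably expressing human Npr1 and cGMP GloSensor pGS-40F, loaded 2 h with 2% GloSensor reagent, given compound 30 min at room temperature. Luminescence read before and 20 min after 0.1 nM hNppA.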
3T3 cytotox = cytotoxic compounds in NIH 3T3 cells. actives 4.3% (n = 94,000). NIH 3T3 viability, CellTiter-Glo ATP luminescence, 48-72 h. Potency, µM (highest dose often 96.7 µM), for inactives: at the top dose activity change, negative = cytotoxicity, actives largely listed as inhibitors. AID 1345082; further: on the % scale 0 is the no-effect control and ±100 the full control effect; nearly all actives have a fitted effect of over 55% in size
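NIH 3T3 cells at 400 cells/well received 23 nL of compound by pintool and were incubated 48 or 72 h at 37 °C. Viability was read as ATP-coupled CellTiter-Glo luminescence.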
HEK cytotox = kills HEK 293 cells | HEK 293 viability, ATP luminescence (CellTiter-Glo), 48-72 h | Potency, µM (doses to about 115 µM), inactives show top-dose activity change, negative = cytotoxicity, hits mostly inhibitors | actives 6.6% (n = 94,000) | AID 1345083; further: on the % scale 0 is the no-effect control and ±100 the full control effect; nearly all actives have a fitted effect of over 60% in size
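250 HEK 293 cells/well; compound by pintool; incubated 48 or 72 hr at 37 degree Celsius; CellTiter-Glo added, 10 min RT, luminescence imaged.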
GPT2 inh = blocks human glutamate pyruvate transaminase 2; Recombinant GPT2, coupled pyruvate oxidase/HRP Amplex Red fluorescence; actives 0.25% (n = 100,000); Potency, µM (highest dose often 57.7 µM), inactives show top-dose activity change, negative = inhibition, actives largely listed as inhibitors; Q8TD30; further: on the % scale 0 is the no-effect control and ±100 the full control effect; nearly all actives have a fitted effect of over 60% in size
Target sequence (Q8TD30 whole entry, looked up): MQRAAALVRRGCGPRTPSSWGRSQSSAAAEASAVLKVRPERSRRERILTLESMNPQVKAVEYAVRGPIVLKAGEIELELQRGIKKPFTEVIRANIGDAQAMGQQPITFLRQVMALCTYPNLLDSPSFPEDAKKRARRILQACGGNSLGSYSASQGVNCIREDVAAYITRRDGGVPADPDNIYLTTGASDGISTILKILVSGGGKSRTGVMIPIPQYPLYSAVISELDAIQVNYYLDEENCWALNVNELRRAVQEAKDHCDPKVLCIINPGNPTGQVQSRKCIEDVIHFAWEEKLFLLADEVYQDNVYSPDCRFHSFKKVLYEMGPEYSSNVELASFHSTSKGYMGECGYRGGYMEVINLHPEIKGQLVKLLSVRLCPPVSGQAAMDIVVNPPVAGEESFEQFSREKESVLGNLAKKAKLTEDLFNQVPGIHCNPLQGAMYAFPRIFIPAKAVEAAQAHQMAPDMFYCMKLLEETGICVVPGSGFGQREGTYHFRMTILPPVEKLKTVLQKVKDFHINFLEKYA
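Inhibition is scored from Amplex Red fluorescence generated when pyruvate oxidase and HRP act on pyruvate released by GPT2. Reactions contain 10ng/uL enzyme, 250uM a-KG and 2mM L-alanine and run 30 min at room temperature.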
NPR1 antag cnf = hNpr1 antagonism, confirmation assay; shares compounds with NPR1 antag; HEK293 hNpr1 cGMP GloSensor luminescence, ANP-stimulated; Potency, µM (series often up to 57.6 µM), for the others: at the highest dose activity change, negative = inhibition, usual class: inhibitors; actives 76% (n = 1,400); AID 1347044; calls by dose curve; further: nearly all actives have a fitted effect of over 70% in size
Npr2 selectivity = antagonizes human Npr2, subtype selectivity check; shares compounds with NPR1 antag; HEK293 hNpr2 GloSensor cGMP luminescence, CNP-stimulated; Potency, µM (top dose mostly 57.6 µM), for inactives: at the highest dose activity change, negative = inhibition, usual class: inhibitors; actives 67% (n = 1,400); AID 1347046; calls by dose curve; further: nearly all actives have a fitted effect of over 70% in size
FLuc inh counter = counter-screen for Npr1 antagonists: firefly luciferase inhibitors | Potency, µM (highest dose often 57.6 µM), inactives show at the highest dose activity change, negative = inhibition, actives largely listed as inhibitors | shares compounds with NPR1 antag | actives 0.7% (n = 1,400) | purified FLuc enzyme, luminescence, Km substrate | AID 1347047; further: 0% is about no effect
GloSensor cGMP = reduces cGMP signal in GloSensor control cells; shares compounds with NPR1 antag; AID 1347051; Potency, µM (top dose mostly 57.6 µM), inactives show at the highest dose activity change, negative = inhibition, hits mostly inhibitors; actives 69% (n = 1,400); HEK293 GloSensor cGMP, SNP-stimulated, luminescence; calls by dose curve; further: on the % scale 0 is the no-effect control and ±100 the full control effect; nearly all actives have a fitted effect of over 70% in size
* hit, by the source's call; [ ] = remark or other dose. A selection: hits, their analogues and other compounds. The true share with any hit is near 10%. Unless noted, the call rests on the fitted dose curve; in most records, active means well fitted curve in the direction sought with a large enough effect; inconclusive means small, poorly fitted or top-dose-only effect, or another doubt; inactive means no such curve, though single readings can be large; an effect the other way counts as inactive or inconclusive. Potency means the concentration at half of the fitted maximal effect.

How did O[C@@H]1C[C@@H](c2nc(-c3ccccc3)no2)N(Cc2ccccc2)C1 do in these assays?
Luciferase inh: inactive; NPR1 antag: -6%[70.6 µM]; 3T3 cytotox: inconclusive; HEK cytotox: -13%[172 µM]; GPT2 inh: -49%[88.5 µM]

What do the screens show for `Cc1ccc(C(=O)N2CCC(Cc3nc(-c4ccccc4)no3)CC2)cn1`?
Luciferase inh: inactive; NPR1 antag: 6.3µM*; 3T3 cytotox: inconclusive; HEK cytotox: inconclusive; GPT2 inh: -16%; NPR1 antag cnf: 4.8µM*; Npr2 selectivity: 5.4µM*; FLuc inh counter: 23%; GloSensor cGMP: 4.3µM*

How did Cc1ccccc1C(=O)N1CCC(C(=O)N2CCCC(c3nc4ccncc4[nH]3)C2)CC1 (stereo unspecified) do in these assays?
3T3 cytotox: inactive; HEK cytotox: inactive; GPT2 inh: inactive

How did CCNc1cc(N2CCC(CCC(=O)N3CCN(c4cccc(OC)c4)CC3)CC2)ncn1 do in these assays?
Luciferase inh: inactive; NPR1 antag: 11µM*; 3T3 cytotox: inconclusive; HEK cytotox: 35µM*; GPT2 inh: inactive; NPR1 antag cnf: 17µM*; Npr2 selectivity: 19µM*; FLuc inh counter: -19%; GloSensor cGMP: 17µM*

What do the screens show for `Cc1ccc([S+](=O)([O-])NCCNC(=O)c2ccc(-c3cncnc3)cc2)cc1`?
3T3 cytotox: -28%; HEK cytotox: -28%

Results for COC(=O)c1cccc(C(=O)N2CCC(Cc3nc(-c4ccc(F)cc4)no3)CC2)c1 ?
Luciferase inh: inactive; NPR1 antag: 7.1µM*; 3T3 cytotox: inconclusive; HEK cytotox: inconclusive; GPT2 inh: inactive; NPR1 antag cnf: 6.1µM*; Npr2 selectivity: 6.9µM*; FLuc inh counter: -2%; GloSensor cGMP: 5.4µM*

Results for COc1ccc2c(c1)c(CN1CCCC(c3[nH]ccc3C(N)=O)C1)cn2C (stereo unspecified) ?
Luciferase inh: inactive; NPR1 antag: -5%; 3T3 cytotox: -24%; HEK cytotox: inconclusive; GPT2 inh: inactive

Results for COc1ccc(C(=O)N[C@H]2CC[C@]3(C)CCC([C@H](C)C(=O)NCc4ccccc4)[C@H](O)[C@H]3[C@@H]2C)cc1 (stereo partly specified) ?
Luciferase inh: inactive; NPR1 antag: 5%; 3T3 cytotox: inconclusive; HEK cytotox: inconclusive; GPT2 inh: -3%

How did O=C(O)Cc1nn(Cc2nc3cc(C(F)(F)F)ccc3s2)c(=O)c2nccnc12 do in these assays?
GPT2 inh: -4%

How did COCC(=O)N1CCN(C(=O)c2nc3cccnc3n(CCc3ccccc3)c2=O)CC1 do in these assays?
3T3 cytotox: -7%; HEK cytotox: 1%; GPT2 inh: inactive

Results for COc1ccc(C(=O)NC2CCN(c3cc(-c4ccc(F)cc4)[nH]n3)CC2)c(OC)c1 ?
Luciferase inh: inactive; NPR1 antag: -27%; 3T3 cytotox: inconclusive; HEK cytotox: inconclusive; GPT2 inh: -21%

What do the screens show for `C#CCNC(=O)c1cn2cc(-c3ccc(C)cc3)sc2n1`?
3T3 cytotox: -9%[138 µM]; HEK cytotox: 4%[172 µM]; GPT2 inh: -10%[88.5 µM]

How did Clc1cccc(CN2CC[C@H](c3nc4ccccc4[nH]3)C2)c1 do in these assays?
Luciferase inh: inactive; NPR1 antag: 25µM*; 3T3 cytotox: inconclusive; HEK cytotox: 20µM*; GPT2 inh: 0%[88.5 µM]; NPR1 antag cnf: 40µM*; Npr2 selectivity: inconclusive; FLuc inh counter: -2%[86.2 µM]; GloSensor cGMP: inconclusive

Results for O=C(Cc1c[nH]c2ncc(-c3ccc(Oc4ccccc4)cc3)cc12)N1CCOCC1 ?
Luciferase inh: inactive; NPR1 antag: 10µM*; 3T3 cytotox: inconclusive; HEK cytotox: 56µM*; GPT2 inh: -3%[88.5 µM]; NPR1 antag cnf: 13µM*; Npr2 selectivity: 18µM*; FLuc inh counter: inconclusive; GloSensor cGMP: 11µM*

Results for COc1cc(CNC(=O)c2ccc3c(c2)N(C(=O)c2ccc(F)cc2)CC3)cc(OC)c1 ?
Luciferase inh: inactive; NPR1 antag: inconclusive; 3T3 cytotox: inconclusive; HEK cytotox: inconclusive; GPT2 inh: 3%; NPR1 antag cnf: 22µM*; Npr2 selectivity: 24µM*; FLuc inh counter: 3%; GloSensor cGMP: 22µM*

How did O=C1NC2(CCN(C(=O)c3ccc4c(c3)OCO4)CC2)COc2ccccc21 do in these assays?
Luciferase inh: inactive; NPR1 antag: 17%; 3T3 cytotox: -3%; HEK cytotox: -13%; GPT2 inh: inconclusive

What do the screens show for `COc1ccc(-c2noc(COC(=O)C3=CN(C)S(=O)(=O)N=C3C)n2)cc1`?
Luciferase inh: inactive; NPR1 antag: 7.9µM*; 3T3 cytotox: -24%; HEK cytotox: inconclusive; GPT2 inh: inactive; NPR1 antag cnf: 12µM*; Npr2 selectivity: 17µM*; FLuc inh counter: -8%; GloSensor cGMP: 14µM*

What do the screens show for `COc1nc(-c2ccc(OC)c3ncccc23)ncc1F`?
Luciferase inh: inactive; NPR1 antag: 4%; 3T3 cytotox: inconclusive; HEK cytotox: -16%; GPT2 inh: inactive[11.5 µM]

Screening results deposited in PubChem BioAssay by National Center for Advancing Translational Sciences (NCATS).
